From PubChem BioAssay
Pf growth 96h – Primary qHTS for delayed death inhibitors of the malarial parasite plastid, 96 hour incubation | P. falciparum luciferase reporter growth, 96 h | Potency, µM (doses to about 28.7 µM), for the others: top-dose activity change, negative = inhibition, actives largely listed as inhibitors | actives 6.9% (n = 320,000); further: on the % scale 0 is the no-effect control and ±100 the full control effect
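Plates of compound plus infected erythrocytes (2% hematocrit, 0.05% parasitemia final) incubate 96 hours, 37 C, 5% CO2. Detection reagent added; reduced luminescence from the parasites' luciferase reporter flags inhibition.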
SARS PLpro yeast – qHTS of Yeast-based Assay for SARS-CoV PLP; S. cerevisiae expressing SARS-CoV PLpro, growth rescue; Potency, µM (doses to about 32.9 µM), without a hit: top-dose activity, positive = growth rescue, usual class: activators; actives 0.19% (n = 330,000); calls by dose curve; further: 0% is about no effect; nearly all actives have a fitted effect of over 55% in size
Pf growth 48h – Primary qHTS for delayed death inhibitors of the malarial parasite plastid, 48 hour incubation | actives 5.9% (n = 310,000) | P. falciparum luciferase growth in erythrocytes, 48 h | AID 504832, 2011 | Potency, µM (series often up to 28.7 µM), without a hit: top-dose activity change, negative = inhibition, most hits filed as inhibitors; further: on the % scale 0 is the no-effect control and ±100 the full control effect
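First compound was added to culture medium, then infected red cells at 0.1% parasitemia and 2% hematocrit (final). After incubation at 37 C under 5% CO2, luciferase detection reagent was dispensed and light output recorded.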
HCV inhibitor – qHTS Assay for Inhibitors of Hepatitis C Virus (HCV) | Huh7.5.1 HCVcc-Cre infection, luciferase reporter, 44 h | Potency, µM (titrated, usually from 41.8 µM), for inactives: at the top dose activity change, negative = inhibition, hits mostly inhibitors | actives 3.4% (n = 340,000) | AID 651820, 2012; further: on the % scale 0 is the no-effect control and ±100 the full control effect
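A cell-based infection assay in which seeded cells (1,000 per well) receive test compound after 4 h, are inoculated with HCVcc-Cre at approximately 0.5 moi, and are incubated 44 h before luminescence detection.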
NS1 inh – qHTS Assay for Inhibitors of Influenza NS1 Protein Function. actives 0.4% (n = 270,000). Potency, µM (doses to about 46.1 µM), without a hit: at the top dose activity, positive = more growth; calls by dose curve; further: actives are rising curves; nearly all actives have a fitted effect of over 50% in size
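Compounds were scored for reversing the slow growth caused by influenza A NS1 in S. cerevisiae, measured by optical density at 600 nm. Assay medium contained 2% galactose at pH 6.0; NS1-free yeast of the same strain were the positive control.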
AMA1-RON2 inh – qHTS for Inhibitors of AMA1-RON; Towards Development of Antimalarial Drug Lead: Primary Screen | AlphaScreen AMA1-biotinylated RON2 peptide binding | Plasmodium falciparum AMA1 (3D7) - RON2 peptide interaction | Potency, µM (doses to about 58.2 µM), for the others: top-dose activity change, negative = inhibition, most hits filed as inhibitors | actives 0.2% (n = 360,000);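 further: 0% = vehicle wells and -100% = peptide control; nearly all actives have a fitted effect of over 45% in size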
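AMA1 (3D7) with his tag at 25 nM final met compounds first, then biotinylated RON2 peptide at 25 nM; detection used donor plus acceptor beads, 10 µg/mL apiece, read by AlphaScreen after 30 min at room temperature.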
* marks the source's active call; other numbers are inactive results; ? = inconclusive; nt = not tested or not shown; ! = a repeat was not active. Only some compounds are listed: those with a hit (about 12% of all), similar ones and a draw of the others. Unless noted, the call rests on the fitted dose curve; in most records, active means well fitted curve in the direction sought with a large enough effect; inconclusive means small, poorly fitted or top-dose-only effect, or another doubt; inactive means no such curve, though single readings can be large; an effect the other way counts as inactive or inconclusive. Potency means the concentration at half of the fitted maximal effect.

SMILES	Pf growth 96h	SARS PLpro yeast	Pf growth 48h	HCV inhibitor	NS1 inh	AMA1-RON2 inh
c1ccc(Nc2nc(-c3ccccc3)nc3ccccc23)cc1	329%	-6%	9%	14µM*	-105%	15%
COc1ccc(CNC(=O)CN2C(=O)C3CCCN3c3ncc(Cl)cc32)cc1 (configuration not stated)	nt	-5%	?	?	8%	4%
O=C1CSC(c2ccccc2[N+](=O)[O-])N1c1cccc(F)c1 (configuration not stated)	2.3µM*	0%	-8%	8%	nt	14%
CCN1C=C(C(=O)OC)C(c2cccc(C)c2)C(C(=O)OC)=C1	12µM*	5%	nt	-4%	-4%	56%
COc1cccc(-n2c(Cc3cc(=O)[nH]c(=O)[nH]3)nnc2SCC(=O)N2CCCCC2)c1	33%	-5%	nt	13%	9%	0%
CCC(Sc1nc2ncccc2[nH]1)C(=O)N1CCOCC1 (configuration not stated)	-23%	-4%	9%	9%	2%	-5%
O=[N+]([O-])c1ccc(N2CCCC2)c2ncccc12	?	-2%	13%	?	nt	-2%
COCc1nc(-c2cc(Br)ccc2OC)no1	nt	nt	10%	13µM*	-10%	10%
O=C(Nc1ccc(-c2cn3ccsc3n2)cc1)C1COc2ccccc2O1 (configuration not stated)	?	-5%	-7%	14µM*	-18%	-7%
C=CCNc1nc(NCc2ccc(N(C)C)cc2)c2sc(-c3ccccc3)cc2n1	nt	nt	nt	nt	nt	2.8µM*
N#CCCn1cc(/C=N/NC(N)=S)c(-c2ccc(-c3ccccc3)cc2)n1	?	5%	?	11µM*	nt	87%
C=CCn1c(SC2CCOC2=O)nc2sc(C)c(C)c2c1=O (configuration not stated)	13µM*	16%	12%	21%	4%	-6%
Cc1sc2c(c1C)C(c1ccc(C(C)(C)C)cc1)=NCC(=O)N2CC(=O)Nc1nccs1	10µM*	-27%	?	-29%	-32%	30%
O=C(Nc1nc2ccccc2n1CCOc1ccc(Cl)cc1)c1ccco1	?	-5%	nt	?	-62%	130%
Cc1c(Cl)cccc1NC(=S)N1CCN(c2ccc([N+](=O)[O-])cn2)CC1	1%	3%	-10%	-12%	5%	12%
COC(=O)c1ccc(CSc2ncnc3c2nnn3-c2ccc(F)cc2)o1	20%	-3%	1µM*	?	2%	0%
Cc1cc(=O)n2nc(N3CCC(C(=O)NCc4ccc(F)cc4)CC3)sc2n1	?	1%	-5%	11%	12%	22%
CC(C)CN(C[C@@H](O)[C@H](Cc1ccccc1)NC(=O)O[C@H]1CCOC1)S(=O)(=O)c1ccc(N)cc1	-11%	nt	?	nt	nt	nt
CCCNC(=O)/C=C/C(=O)O	49%	3%	6%	24%	nt	15%
Cc1ccc(F)cc1NC(=O)N1c2ccccc2NC(=O)CC1C (configuration not stated)	-6%	0%	53%	-8%	5%	3%
COc1ccc(Cl)cc1NC(=O)CN(C)CC(=O)Nc1cccc(S(=O)(=O)N2CCCC2)c1	3.3µM*	0%	?	?	nt	27%
COc1ccccc1-c1nnc(SC(C)C(=O)O)n1-c1ccccc1 (configuration not stated)	5%	1%	-7%	13%	0%	-5%
CC(C)OCCCN1CN(S(=O)(=O)c2cccc(Cl)c2)c2nc3ccccc3nc21	9.3µM*	3%	?	-20%	6%	-2%
Cc1ccc(OCCn2c(NC(=O)c3ccco3)nc3ccccc32)cc1	?	-4%	2.9µM*	3%	-7%	97%
O=[N+]([O-])c1ccc(-c2nc(Nc3cccc(O)c3)c3ccccc3n2)cc1	98%	0%	?	6.3µM*	4%	-11%
SMILES	Pf growth 96h	SARS PLpro yeast	Pf growth 48h	HCV inhibitor	NS1 inh	AMA1-RON2 inh
CC1=C(C(=O)N2CCOCC2)CC(CC(=O)NC2CCCCC2)C(=O)N1Cc1ccccc1 (configuration not stated)	nt	nt	nt	nt	nt	-8%
Cc1cccc2c(N)c3c(nc12)N(C)CC3	-9%	1%	5%	-28%	1%	-7%
COC(=O)c1sc(N/N=C/c2ccc(C(C)C)cc2)nc1C	?	1%	9.3µM*	?	22%	37%
CC(C)(C)n1nnnc1C(c1cccs1)N1CCCC2(CCCCC2)C1 (configuration not stated)	?	-53%	5.2µM*	6%	-40%	?
C/C(Cl)=C\Cn1c(O)c(N=NC(N)=S)c2cc(Br)ccc21	?	-4%	10µM*	11µM*	0%	43%
CCOC(=O)N/N=C/c1cc(OC)c(O)c(OC)c1	-1%	11%	15%	10%	-8%	-1%
C=CCn1c(NS(=O)(=O)c2ccccc2)c(S(=O)(=O)c2ccc(C)cc2)c2nc3ccccc3nc21	?	?	3.3µM*	-14%	?	17%
COc1ccc(Cl)cc1NC(=O)c1cc(S(=O)(=O)N2CCCC2)cn1C	30%	1%	-28%	11µM*	0%	13%
COc1ccc(-c2cc(C)no2)cc1S(=O)(=O)Nc1cccc(C)c1	?	1%	?	10µM*	-3%	-8%
Cc1cccc(NC(=S)N=Nc2c(O)[nH]c3ccccc23)c1	2.9µM*	-5%	?	?	11%	6%
CCCC(=O)N1CCC1(C)C(=O)NS(=O)(=O)c1ccccc1Cl (configuration not stated)	nt	nt	nt	nt	nt	10%
COc1ccc2sc(N(CCN(C)C)C(=O)c3ccc4ccccc4c3)nc2c1	97%	5%	8%	-18%	-15%	9%
CCn1cc(C(=O)O)c(=O)c2cnc(N3CCN(C(=S)NC(=O)c4ccccc4Cl)CC3)nc21	20%	2%	39%	5%	3%	-3%
CCCCC(CC)CN=C(N)NC(N)=NCCCCCCN=C(N)NC(N)=NCC(CC)CCCC (configuration not stated)	0.066µM*!	nt	0.23µM*	?	nt	60%
